Data published in PubChem BioAssay (NCATS).
Several values for one entry are separate records, joined by “and”; a condition that tells them apart may be missing. Equal entries are not always repeated. Records with an inconclusive call do not appear. Where a call stands in place of a potency, no number is given. Activity calls are given as the source filed them. Unless noted, calls follow the shape of the dose curve; as a rule, active = well fitted curve in the direction sought with a large enough effect; inconclusive = small, poorly fitted or top-dose-only effect, or another doubt; inactive = no such curve, though single readings can be large; an effect the other way counts as inactive or inconclusive.

What was measured:
[1] = Validation of Assay for Modulators of Lamin A Splicing (AID 1459; active = well fitted curve in the direction sought with a large enough effect in the signal ratio; the % refers to the signal ratio;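 also: cells exposed to compound for two days before reading; ratio rise marks activators and ratio drop marks inhibitors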); conditions: Lamin A splicing dual RFP/GFP fluorescence reporter; series mostly up to 9.22 µM
Summary of the method: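 Dual-reporter HeLa S3 line (lamin A-EGFP minigene, DsRed2) treated with compounds 48 hrs, 0.5% DMSO final. Endpoint: EGFP/DsRed2 total intensity ratio from laser-scanning microplate cytometry.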

[2] = qHTS Assay for Lipid Storage Modulators (AID 1519; calls by dose curve); conditions: Drosophila S3 cells, BODIPY lipid droplet/cell ratio, laser cytometry, cells loaded with oleic acid
Summary of the method: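 Cells seeded at 5,000 per well were treated with compounds over a concentration series and loaded with oleic acid (400 uM, as added). Lipid droplet fluorescence (488 nm excitation, 500-530 nm channel) was read by laser-scanning cytometry and normalized to 20 uM Triacsin C.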

[3] = target: DNA repair nuclease/redox regulator APEX1 (Homo sapiens) (UniProt P27695); test: qHTS Validation Assay for Inhibitors of the Human Apurinic/apyrimidinic Endonuclease 1 (APE1) (AID 1705;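 also: TAMRA fluorescence gain over two minutes as APE1 cuts a quenched THF abasic duplex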); conditions: purified APE1 endonuclease activity, fluorescence, titration; series mostly up to 57.1 µM
Summary of the method: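 Substrate: 50 nM final fluorophore/quencher THF-abasic duplex. Enzyme preincubated with compounds 15 min, RT. Progress derived from fluorescence difference, third minus first kinetic read.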

[4] = Counterscreen for APE1 Inhibitors: Fluorescent Dye Displacement Validation Assay (AID 1707); conditions: fluorescent dye displacement from DNA; series mostly up to 57.1 µM
Summary of the method: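 Reaction mixture of 250 nM Thiazole Orange and 50 nM double-stranded abasic-site DNA was dispensed, compounds were pin-transferred, and fluorescence was read at endpoint (480 nm ex, 540 nm em). Reduced fluorescence indicated dye displacement by DNA binding.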

[5] = target: Alpha-galactosidase A (Homo sapiens) (UniProt P06280); test: Counterscreen for Glucocerebrosidase Inhibitors: qHTS Assay for Human alpha-Galactosidase at pH 4.5 (AID 992); conditions: purified enzyme, fluorogenic substrate; series mostly up to 76.9 µM
Summary of the method: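 Steps: enzyme (2 nM final), then compound across 0.7 nM to 77 uM, then 80 uM fluorogenic galactopyranoside substrate; incubate 20 min at room temperature; quench at pH 10; measure fluorescence at 365/440 nm.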

[6] = target: alpha-glucosidase (Oryza sativa, rice) (UniProt Q653V4); test: Counterscreen for Glucocerebrosidase Inhibitors: qHTS Assay for Rice alpha-Glucosidase at pH 5.0 (AID 997); conditions: rice alpha-glucosidase enzyme activity; series mostly up to 76.9 µM
Summary of the method: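 Endpoint fluorogenic assay at pH 5.0: compounds (0.7 nM to 77 uM) titrated against 4 nM rice enzyme and 400 uM 4-MU-alpha-glucoside for 20 min at room temperature; NaOH/glycine stop, read ex 365/em 440 nm, Hill-fitted AC50.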

[7] = target: Alpha-galactosidase (Coffea arabica) (UniProt Q42656); test: Counterscreen for Glucocerebrosidase Inhibitors: qHTS Assay for Coffee Bean alpha-Galactosidase at pH 5.9 (AID 998); conditions: coffee bean alpha-galactosidase enzyme assay; series mostly up to 76.9 µM
Summary of the method: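 Enzyme 2 nM + cpd (0.7 nM–77 uM titration) + 4-MU-alpha-Gal 80 uM, pH 5.9 citrate/Tween-20, RT 20 min, NaOH/glycine stop pH 10, fluor 365/440. Normalized to no-enzyme and full-activity controls; Hill-fit AC50.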

[8] = measured here: cell count channel max response
[9] = measured here: lipid channel max response

Chain of Alpha-galactosidase (Coffea arabica) (Q42656 whole entry, looked up): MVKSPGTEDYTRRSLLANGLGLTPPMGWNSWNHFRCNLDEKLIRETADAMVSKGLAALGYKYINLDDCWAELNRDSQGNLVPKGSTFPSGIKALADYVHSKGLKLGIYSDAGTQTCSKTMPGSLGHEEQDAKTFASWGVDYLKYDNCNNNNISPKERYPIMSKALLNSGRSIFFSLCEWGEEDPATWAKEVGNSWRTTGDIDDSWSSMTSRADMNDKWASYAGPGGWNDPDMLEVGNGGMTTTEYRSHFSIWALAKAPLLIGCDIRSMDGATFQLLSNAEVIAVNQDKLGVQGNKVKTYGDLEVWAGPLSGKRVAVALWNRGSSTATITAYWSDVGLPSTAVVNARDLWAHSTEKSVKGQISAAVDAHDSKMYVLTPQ
Chain of Alpha-galactosidase A (Homo sapiens) (P06280 whole entry, looked up): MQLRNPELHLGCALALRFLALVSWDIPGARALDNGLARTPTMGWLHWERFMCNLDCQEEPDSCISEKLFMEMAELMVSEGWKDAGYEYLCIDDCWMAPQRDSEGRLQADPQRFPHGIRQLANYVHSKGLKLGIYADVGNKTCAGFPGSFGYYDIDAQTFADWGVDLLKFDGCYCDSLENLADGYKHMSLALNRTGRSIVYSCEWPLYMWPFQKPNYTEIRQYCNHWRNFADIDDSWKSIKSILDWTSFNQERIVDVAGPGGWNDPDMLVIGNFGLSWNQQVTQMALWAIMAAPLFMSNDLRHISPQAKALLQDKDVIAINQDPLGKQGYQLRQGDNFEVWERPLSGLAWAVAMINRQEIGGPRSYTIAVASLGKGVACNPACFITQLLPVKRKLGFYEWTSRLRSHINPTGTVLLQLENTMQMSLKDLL
Chain of DNA repair nuclease/redox regulator APEX1 (Homo sapiens) (P27695 whole entry, looked up): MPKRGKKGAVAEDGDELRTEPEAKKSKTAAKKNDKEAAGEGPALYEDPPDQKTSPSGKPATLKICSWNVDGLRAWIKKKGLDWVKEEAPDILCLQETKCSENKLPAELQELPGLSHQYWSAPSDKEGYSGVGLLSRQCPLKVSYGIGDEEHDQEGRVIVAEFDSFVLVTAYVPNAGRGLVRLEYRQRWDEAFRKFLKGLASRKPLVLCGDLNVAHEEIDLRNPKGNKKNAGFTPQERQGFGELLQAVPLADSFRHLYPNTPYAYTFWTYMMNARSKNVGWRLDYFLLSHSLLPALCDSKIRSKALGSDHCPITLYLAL

SMILES | outcome [1] | activity change, negative = inhibition ([2]; at 57.5 µM (top of the series)) | max response [2, 8] | max response [2, 9] | Potency [3] | Potency [4] | outcome [5] | outcome [6] | outcome [7] | activity change, negative = inhibition ([2]; at 25.7 µM (top of the series))
O=C(Cc1ccc(Cl)c(Cl)c1)N1CCCCC1CN1CCCC1 (stereo unspecified) | inactive | 3.16% (inactive) | 16.5% | 19.9% | inactive | inactive |  |  |  | 
NC(CCP(=O)(O)O)C(=O)O (stereo unspecified) | inactive | 2.25% (inactive) | 14.5% | 18.2% | inactive | inactive |  |  |  | 
COc1cc(C(O)CN)ccc1O (stereo unspecified) | inactive |  |  |  | inactive | inactive |  |  |  | 
NCc1cc(=O)[nH]o1 | inactive | -0.672% (inactive) | 5.31% | 4.46% | inactive | inactive | inactive | inactive | inactive | 
Cn1cnc(CCN)c1 | inactive | 1.27% (inactive) | 34.2% | 35.2% | inactive | inactive | inactive | inactive | inactive | 
C[C@@H](N)Cc1cnc[nH]1 | inactive | 0.775% (inactive) | -2.18% | -3.82% | inactive | inactive |  |  |  | 
CC[C@@H]1C(=O)OC[C@@H]1Cc1cncn1C | inactive | -0.176% (inactive) and -1.27% (inactive) | 23.8% and 24.9% | 22.1% and 21.9% | inactive | inactive |  |  |  | 
CCCN(CCC)C1CCc2ccc(O)cc2C1 (stereo unspecified) | inactive |  |  |  | inactive | inactive |  |  |  | 
C=CCN1CC[C@]23CCCCC2[C@H]1Cc1ccc(O)cc13 (stereo partly specified) | inactive |  |  |  | inactive | inactive |  |  |  | 
O=C(O)Cc1cnc[nH]1 | inactive | -0.977% (inactive) | 21.8% | 19% | inactive | inactive | inactive | inactive | inactive | 
NC1CCc2cc(O)c(O)cc2C1 (stereo unspecified) | inactive | -0.984% (inactive) | -18.2% | -19.2% | inactive |  |  |  |  | 
c1ccc2sc(C3(N4CCCCC4)CCCCC3)cc2c1 | inactive | -6.45% (inactive) and -1.27% (inactive) | -3.55% and -30.8% | 4.98% and -30.4% | inactive | inactive | inactive | inactive | inactive | 
S=C(NC1CCCCC1)N1CCC(c2cnc[nH]2)CC1 | inactive | 0.457% (inactive) | 8.5% | 6.88% | inactive | inactive | inactive | inactive | inactive | 
NC(=NCCC[C@H](N)C(=O)O)N[N+](=O)[O-] | inactive | 0.0348% (inactive) | -0.432% | 0.435% | inactive | inactive | inactive | inactive | inactive | 
Cc1nccc2c1[nH]c1ccccc12 | inactive | 2.54% (inactive) | 6.61% and 77.2% | 6.19% and 80.2% |  | inactive | inactive | inactive | inactive | 0.405% (inactive)
CCCCc1ccc(C(=O)O)nc1 | inactive | 1.57% (inactive) | 0.85% and 4.91% | -1.53% and 6.42% | inactive | inactive | inactive | inactive | inactive | -2.75% (inactive)
NCCc1c[nH]c2ccccc12 | inactive | 5.62% (inactive) | 8.58% | 17.6% | inactive | inactive | inactive | inactive | inactive | 
CNCCc1c[nH]c2ccc(O)cc12 | inactive | 1.79% (inactive) and 0.655% (inactive) | 5.25% and 4.7% | 5.9% and 3.87% | inactive | inactive | inactive | inactive | inactive | 
C[C@]12N[C@H](Cc3ccccc31)c1ccccc12 | inactive | -1.18% (inactive) | 51.7% | 40.7% | inactive | inactive | inactive | inactive | inactive | 
CCCN(CCC)[C@@H]1CCc2ccc(O)cc2C1 | inactive | -4.72% (inactive) and 0.978% (inactive) | -36.9% and -10.5% | -41.2% and -9.44% | inactive | inactive | inactive | inactive | inactive | 
C[C@]12CCC3C(CC[C@H]4C[C@H](O)CC[C@]34C)C1CC[C@@H]2C(=O)CO (stereo partly specified) | inactive |  |  |  | inactive | inactive |  |  |  | 
CN1C2CCC1CC(OC(=O)c1cc(Cl)cc(Cl)c1)C2 (stereo unspecified) | inactive | -1.85% (inactive) | -22.1% | -22.4% | inactive | inactive |  |  |  | 
C[N+]1(C)C2CCC1CC(OC(=O)C(CO)c1ccccc1)C2 (stereo unspecified) | inactive | -1.3% (inactive) | -18.3% | -18.4% | inactive | inactive |  |  |  | 
NCCc1c[nH]c2ccc(O)cc12 | inactive | 0.919% (inactive) | -5.09% and -12.1% | -6.32% and -9.72% | inactive | inactive | inactive | inactive | inactive | -0.711% (inactive)
C[C@@H]1O[C@H](C[N+](C)(C)C)C[C@H]1O | inactive | -2.01% (inactive) | 40.6% | 38% | inactive | inactive | inactive | inactive | inactive | 
